Measurements taken from PubChem BioAssay AID1628 (Sanford-Burnham Center for Chemical Genomics, 2009).
The campaign covered roughly 190,000 compounds. About 930 (0.49%) were called active.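 How the source made its calls: active means z-score of insulin promoter reporter brightness in nuclei below -3 at 5 µM, with at least 500 cells counted; inconclusive means wells with under 500 cells, flagged as toxic or sparse; inactive means the rest.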 The list shows a part of the results. Entries with a potency or affinity are not part of this list.

Test: decrease of insulin promoter-GFP reporter – imaging, high-content screening, mouse beta cells (AID 1628)
Details: MIN6 insulin promoter GFP reporter, at 5 µM, hits give low values

Row | Compound | z-score
1 | CN(c1cccc(Cl)c1)S(=O)(=O)c1cccc(C(=O)NC2=NCCS2)c1 | 3.48 (inactive)
2 | NC(=O)c1ccc(N2CCN(c3ccc(O)cc3)CC2)c([N+](=O)[O-])c1 | -3.43 (active)
3 | CCCOc1ccc(-c2nn(-c3ccccc3)cc2/C=C2\SC(=S)N(C3CCS(=O)(=O)C3)C2=O)cc1 (stereo not given) | 4.83 (inactive)
4 | CCN(C#N)c1nc(NC(C)C)nc(NC(C)C)n1 | -6.16 (active)
5 | O=C(C1=NN(c2ccccc2)C2C(=O)N(c3cccc(Cl)c3)C(=O)C12)c1ccccc1 (stereo not given) | 3.17 (inactive)
6 | Cc1ccc(/C(C#N)=C\c2ccc(N3CCOCC3)o2)cc1 | 6.7 (inactive)
7 | COC(=O)CN(C(=O)CSc1nnc(-c2cccc(OC)c2)o1)c1ccc(OC)cc1 | -0.85 (inactive)
8 | Fc1ccc(-c2nnc3ccc(N4CCc5ccccc5C4)nn23)cc1 | -3.5 (active)
9 | CCn1c(SCC(=O)Nc2cc(C)on2)nc2c(c1=O)SC(C)C2 (stereo not given) | -3.41 (active)
10 | CN(C)N(C)C(=O)C(O)(c1ccccc1)c1ccccc1 | -3.03 (active)
11 | Cn1ccc(=S)c2ccccc21 | 3.38 (inactive)
12 | CCc1nnc(NC(=O)CCC(=O)NCc2ccccc2OC)s1 | 4.05 (inactive)
13 | Cc1nc(Cl)c2c(n1)NC1=C(O2)C(=O)CCC1 | -4.1 (active)
14 | Clc1ccc2oc(-c3cccnc3NCc3ccccc3)nc2c1 | -3.89 (active)
15 | COc1ccc2cc(/C(C)=N/NC(=S)Nc3cc(S(=O)(=O)N4CCOCC4)ccc3N3CCOCC3)ccc2c1 | -3.25 (active)
16 | Cc1cccc(N=CC=C2OC(C)(C)C(C)(C)O2)c1 | -4.14 (active)
17 | CN(C)c1ccc(/C=C2\C(=N)N3C(=NC2=O)Sc2cc(S(C)(=O)=O)ccc23)cc1 | 3.93 (inactive)
18 | Clc1ccc2[nH]c3c(NCC4CCCO4)ncnc3c2c1 (stereo not given) | -4.6 (active)
19 | CC1CCN(S(=O)(=O)c2ccc(NC(=O)N3c4ccccc4Sc4ccccc43)cc2)CC1 | -3.77 (active)
20 | COc1ccc2nc(SCC(=O)Nc3ccc(S(=O)(=O)N4CCCC4)cc3)c(C#N)cc2c1 | 3.47 (inactive)
21 | CCCS(=O)(=O)NCCc1cc2ccc(C)cc2[nH]c1=O | 0.95 (inactive)
22 | N#Cc1c2c(c(-n3cnc4ccccc43)n3c1nc1ccccc13)CCC2 | 4.79 (inactive)
23 | Cc1ccc(Cn2nnc3c(=O)n(CC(=O)NCc4ccco4)cnc32)cc1 | 1.28 (inactive)
24 | O=C(CNC(=O)c1ccco1)OCC(=O)c1ccccc1 | 4.35 (inactive)

Row | Compound | z-score
25 | CCOc1ccc2nc(NCCCNS(=O)(=O)c3ccc(C)cc3)c(C#N)cc2c1 | 1.84 (inactive)
26 | COc1ccc(CNc2cc(NCCCO)c([N+](=O)[O-])c3nonc23)cc1 | 2.28 (inactive)
27 | O=C(c1ccc2c(c1)OCO2)N1CCN(c2ccccn2)CC1 | -5.54 (active)
28 | CC1(C)CCc2c([nH]c3ccccc3c2=O)O1 | 0.3 (inactive)
29 | C(=C/c1nccc2c1[nH]c1ccccc12)/c1ccc2c(c1)OCO2 | 10.6 (inactive)
30 | N#C/C(=C/c1ccc(N2CCOCC2)o1)c1ccc(Br)cc1 | 10 (inactive)
31 | C#CCOCCOCCOCCNc1nc(N2CCN(C(=O)[C@H](CCCCN)n3cc(CCCC)nn3)CC2)nc(N2CCN(C(=O)[C@H](CCCCN)n3cc(CCCC)nn3)CC2)n1 | -4.64 (active)
32 | Cc1cc2oc(=O)cc(CN3CCN(S(=O)(=O)c4ccc5c(c4)OCCO5)CC3)c2cc1C | -4.33 (active)
33 | O=C(NCCc1csc(-c2ccccc2)n1)c1ccccc1F | 4.15 (inactive)
34 | C/C=C/c1ccc(OCCCN2C(=O)NC(C)(C)C2=O)c(OC)c1 | -0.86 (inactive)
35 | CC(=O)c1sc2nc(-c3cccs3)cc(C(F)(F)F)c2c1N | 14.9 (inactive)
36 | CC(C)(C)C(=O)/C=c1\s/c(=C\c2ccc(-c3ccc([N+](=O)[O-])cc3)o2)c(=O)n1CC(=O)NC(N)=O | 17.1 (inactive)
37 | COc1ccc(OC)c(C2C3CN(C(C)C)CC=C3C(C#N)=C(N)C2(C#N)C#N)c1 (stereo not given) | 17.1 (inactive)
38 | CCS(=O)(=O)N1Cc2ccccc2CC1C(=O)OCC(=O)Nc1ccc(C)cc1 (stereo not given) | 5.05 (inactive)
39 | Cc1ccc(S(=O)(=O)/N=c2\ccc(Cl)cn2C(F)F)cc1 | 2.64 (inactive)
40 | Cc1ccc(C(=O)COC(=O)CNC(=O)c2ccc(N3C(=O)c4ccccc4C3=O)cc2)cc1C | -3.38 (active)
41 | CC(C)(C)c1nc(NC(=O)Nc2ccccc2)sc1Br | -4.02 (active)
42 | CSc1ccccc1C(=O)NC1CCCC1 | -5.87 (active)
43 | CC(C)C(C)(C#N)NC(=O)CSc1nnc(C(F)(F)F)n1C (stereo not given) | 3.02 (inactive)
44 | CCOC(=O)c1c(-c2ccc(C)cc2)csc1NC(=O)/C(C#N)=C/c1ccc(O)c(OC)c1 | 8.18 (inactive)
45 | O=C(NNC(=O)c1cccnc1)NC12CC3CC(CC(C3)C1)C2 | -3.86 (active)
46 | Cc1cc(N2CCCC2)ccc1/C=C1\NC(=S)N(C)C1=O | 10.4 (inactive)
47 | Cc1c(C(=O)N2CCOCC2)[nH]c2c1C(=O)CC(c1ccccc1Cl)C2 (stereo not given) | -3.07 (active)
48 | CCOC(=O)CC1C(=O)NCCN1S(=O)(=O)c1ccc(Cl)cc1Cl (stereo not given) | 3.29 (inactive)

Row | Compound | z-score
49 | CC(=O)Nc1ccc(C(=O)N/N=C/c2cc(Br)cc(Br)c2O)cc1 | -3.57 (active)
50 | CCn1cc(C(=O)O)c(=O)c2cc(F)c(N3CCN(C)CC3)cc21 | -0.61 (inactive)
51 | CCOC(=O)c1c(NC(=O)CSc2nnnn2C)sc(C)c1-c1ccc(C)cc1 | -3.09 (active)
52 | CC(CNC(=O)c1cncc(O)c1)NC(=O)c1cncc(O)c1 (stereo not given) | 3.21 (inactive)
53 | Cc1noc(C)c1CSCC(=O)N1CCN(c2ccc(F)cc2)CC1 | -3.68 (active)
54 | CCOC(=O)c1cnn(-c2cc(C)nc3c(-c4ccccc4)cnn23)c1N | 3.62 (inactive)
55 | COc1ccc(-c2nnn(CC(=O)N(CCO)C(C(=O)NC3CCCC3)c3ccc(F)cc3)n2)cc1 (stereo not given) | 3.28 (inactive)
56 | CCOc1ccc(NC(=O)Cn2c(=O)oc3ccccc32)cc1 | 3.64 (inactive)
57 | Cc1ccc(S(=O)(=O)N(C)c2ccc(C(=O)N3CCCCC3)cc2)cc1 | -5.08 (active)
58 | CC1CN(c2oc(COc3ccc(Cl)cc3Cl)nc2C#N)CC(C)O1 (stereo not given) | -3.34 (active)
59 | Cc1ccc(C(=O)SC2=NCCS2)cc1 | 1.97 (inactive)
60 | O=C1CCCC(O)=C1C=NCCc1ccccc1 | 3.02 (inactive)
61 | Nc1c(C(=O)O)sc2nc(-c3ccccc3)cc(-c3ccccc3)c12 | 4.64 (inactive)
62 | Cc1ccc(Nc2nc(N3CCOCC3)c3ccccc3n2)cc1 | -3.61 (active)
63 | O=C1C=C(Nc2ccc(O)cc2)CC(c2ccco2)C1 (stereo not given) | 6.78 (inactive)
64 | CCN1/C(=C/C=C/c2oc3ccc4ccccc4c3[n+]2CC)Oc2ccc3ccccc3c21 | 17 (inactive)
65 | CCc1ccc2nc3sc(C(=O)N4CCc5ccccc54)c(N)c3cc2c1 | 4.93 (inactive)
66 | C=CCN1C(=O)/C(=C\c2ccc(OC(=O)c3ccco3)c(OC)c2)SC1=S | 1.03 (inactive)
67 | Cc1ccc(NC(=O)/C=C/c2ccc([N+](=O)[O-])s2)c(C)c1 | 13.3 (inactive)
68 | CNC(=O)C1CC(=O)N/C(=N/N=C(\C)c2cccs2)S1 (stereo not given) | 3.72 (inactive)
69 | C=CCc1ccccc1OCC(O)CN1CCN(CCN2C(=O)c3cccc4cccc(c34)C2=O)CC1 (stereo not given) | -5.75 (active)
70 | CCCCCOC(=O)C1=C(C)Nc2nnnn2C1c1ccc(OC)c(OC)c1OC (stereo not given) | 3.26 (inactive)
71 | COc1cc2c3nnc(-c4ccccc4)c-3cn(Cc3ccccc3F)c2cc1OC | 12.9 (inactive)
72 | COc1ccccc1NC(=O)c1ccc(-c2ccccc2[N+](=O)[O-])o1 | 1.05 (inactive)

Row | Compound | z-score
73 | Cn1cc(/C=C2\SC(=S)N(NC(=O)c3ccccc3Cl)C2=O)c2ccccc21 | 7 (inactive)
74 | c1ccc(CCNc2c3c(nc4ncnn24)CCC3)cc1 | -3.18 (active)
75 | COc1ccc(N=c2oc3cc(O)ccc3cc2C(=O)Nc2ccccn2)cc1OC | -3.17 (active)
76 | C=CCn1c(SCC(=O)Nc2nccs2)nnc1-c1cc2cccc(OC)c2o1 | -3.45 (active)
77 | Cc1cc(/C=C2\SC(=S)NC2=O)c(C)n1C1CC1 | 3.04 (inactive)
78 | OC(CN1CCCCC1)CN(c1ccccc1)c1ccccc1 (stereo not given) | -4.02 (active)
79 | CCc1c(C)nc2ncnn2c1N1CCC(C(=O)N2CCN(c3ccc(F)cc3)CC2)CC1 | -3.04 (active)
80 | CCOc1cccc(-c2nnc3sc(-c4cc(OC)c(OC)c(OC)c4)nn23)c1 | -3.61 (active)
81 | COCc1cc(C)nc(Nc2ccccc2C)c1C#N | 3.32 (inactive)
82 | CCNc1ccc2noc3c2c1C(=O)c1ccccc1-3 | 4.91 (inactive)
83 | CCC(=O)Nc1ccc(C(=O)Cn2ncc(Cl)c(Cl)c2=O)cc1 | -3.05 (active)
84 | O=C(CSc1nnc(SCc2ccc(Cl)cc2)s1)N1CCOCC1 | -0.99 (inactive)
85 | CCN(CC)c1ccc2cc(C(=O)Nc3ccccn3)c(=O)oc2c1 | 6.12 (inactive)
86 | CC1CN(Cc2cc(=O)[nH]c(C3CC3)n2)CC(C)O1 (stereo not given) | -3.69 (active)
87 | CCN(CC)c1ccc(/C=N/N2CCN(Cc3ccc(Cl)cc3)CC2)c(O)c1 | -5.88 (active)
88 | COc1cccc(-c2cc(C(=O)Nc3ccc4c(c3)OCCO4)c3ccccc3n2)c1 | -4.93 (active)
89 | Cc1n[nH]c(C)c1N1C(=O)c2cccc3c(N4CCCCCC4)ccc(c23)C1=O | 8.27 (inactive)
90 | O=C(C1=C(O)C(=O)N(c2nccs2)C1c1ccccc1)c1cc2ccccc2o1 (stereo not given) | 13.5 (inactive)
91 | FC(F)(F)c1cccc(N2CCN(Cc3cccnc3)CC2)c1 | -4.71 (active)
92 | Cc1ccc([N+](=O)[O-])cc1NC(=O)c1cccs1 | 3.18 (inactive)
93 | CCN(CC)S(=O)(=O)c1ccc2[nH]cc(C(=O)NCCC3=CCCCC3)c(=O)c2c1 | -6.41 (active)
94 | CCCS(=O)(=O)N1CCC(C(=O)NCCC(C)C)CC1 | 3.11 (inactive)
95 | COc1cc(C(=O)N/N=C(\c2ccccc2)c2ccccn2)cc(OC)c1OC | -3.93 (active)
